# Laboratory results reported in PubChem BioAssay (EPA / NIEHS).
# Activity calls are given as the source filed them. Rule for the calls: active = hit-call score of the fitted dose curve at least 0.9, where 1 is the maximum; inactive = score below 0.9.
# Read-out: Urokinase-type plasminogen activator receptor (uPAR), PLAUR (gene 5329)
# Assay: BSK_4H_uPAR: BioMAP Diversity Plus: 4H Assay for Urokinase-type plasminogen activator receptor (uPAR) Biomarker Activity (AID 2283030)
# Conditions: primary human endothelial cells (HUVEC); actives raise or lower the signal
# Method in brief: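 Endpoint derived via bidirectional curve fitting against DMSO baseline; readout was ELISA detection of uPAR on umbilical vein endothelial cells at 24 h post-treatment, with SRB-stained parallel cultures assessing cytotoxicity.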
SMILES,outcome,AC50
O=C1O[C@H]([C@H](O)CO)C(O)=C1O,inactive,
O=C(O)CC(O)(CC(=O)O)C(=O)O,inactive,
CCCCCCCCCCCCCCOS(=O)(=O)O,inactive,
CN(C)CCCN(C)CCCN(C)C,inactive,
Cn1cnc2c1c(=O)[nH]c(=O)n2C,inactive,
N[C@@H](Cc1c[nH]c2ccccc12)C(=O)O,inactive,
CO[C@@H]1COCC[C@@H]1N[C@@H]1CC[C@@](C(=O)N2CCc3ncc(C(F)(F)F)cc3C2)(C(C)C)C1,inactive,
CC(C)c1cccc(C(C)C)c1,inactive,
CC(=O)O,inactive,
NC(=Nc1ccccc1)Nc1ccccc1,inactive,
CC(=O)S[C@H](C(=O)N[C@H]1Cc2ccccc2[C@H]2CCC[C@@H](C(=O)O)N2C1=O)C(C)C,inactive,
OCC(CO)n1cnc(-c2ccc(F)cc2)c1-c1ccnc(Oc2ccccc2)n1,inactive,
CCCCc1nc2cccnc2n1Cc1ccc(-c2ccccc2-c2nnn[nH]2)cc1,inactive,
O=C1NC(=O)C(c2ccccc2)(c2ccccc2)N1,inactive,
Nc1nc(=S)c2[nH]cnc2[nH]1,inactive,
CCCC[C@H]1CN(CC2CCOCC2)C(=O)OC12CCN(C1(C)CCN(C(=O)c3c(C)ncnc3C)CC1)CC2,inactive,
O=C(O)c1cccnc1,inactive,
O=C(Oc1ccccc1)c1cccc(C(=O)Oc2ccccc2)c1,inactive,
O=C1c2c(O)cccc2Cc2cccc(O)c21,inactive,
COc1ccc(C(=O)Nc2nc3ccccc3c(NCc3ccccc3)c2C#N)cc1,inactive,
O=[Si]=O,inactive,
COC(=O)CCC(=O)OC,inactive,
O=Cc1ccccc1C=O,inactive,
c1ccc2occc2c1,inactive,
CC(C)NCC(O)c1ccc(O)c(O)c1 (centres undefined),inactive,
C/C=C/C=C/C(=O)O,inactive,
CC1=C(C)S(=O)(=O)CCS1(=O)=O,inactive,
CCCCC(CC)COC(=O)CCCCCCCC(=O)OCC(CC)CCCC (centres undefined),inactive,
O=C1OC(c2ccc(O)cc2)(c2ccc(O)cc2)c2ccccc21,,14.3 µM (active)

# Read-out: Vascular endothelial growth factor receptor 2 (Homo sapiens) (UniProt P35968)
# Assay: BSK_4H_VEGFRII: BioMAP Diversity Plus: 4H Assay for Vascular endothelial growth factor receptor 2 (VEGFR2) Biomarker Activity (AID 2283031)
# Conditions: primary human endothelial cells (HUVEC); actives raise or lower the signal
# Method in brief: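 In this multiplexed HUVEC system, biomarker ELISA was performed after 24 h chemical exposure. Parallel SRB staining (TCA fixation, 560 nm) tracked cytotoxicity; DMSO served as baseline.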
row,SMILES,outcome
1,O=C1O[C@H]([C@H](O)CO)C(O)=C1O,inactive
2,O=C(O)CC(O)(CC(=O)O)C(=O)O,inactive
3,CCCCCCCCCCCCCCOS(=O)(=O)O,inactive
4,CN(C)CCCN(C)CCCN(C)C,inactive
5,Cn1cnc2c1c(=O)[nH]c(=O)n2C,inactive
6,N[C@@H](Cc1c[nH]c2ccccc12)C(=O)O,inactive
7,CO[C@@H]1COCC[C@@H]1N[C@@H]1CC[C@@](C(=O)N2CCc3ncc(C(F)(F)F)cc3C2)(C(C)C)C1,inactive
8,CC(C)c1cccc(C(C)C)c1,inactive
9,CC(=O)O,inactive
10,NC(=Nc1ccccc1)Nc1ccccc1,inactive
11,CC(=O)S[C@H](C(=O)N[C@H]1Cc2ccccc2[C@H]2CCC[C@@H](C(=O)O)N2C1=O)C(C)C,inactive
12,OCC(CO)n1cnc(-c2ccc(F)cc2)c1-c1ccnc(Oc2ccccc2)n1,inactive
13,CCCCc1nc2cccnc2n1Cc1ccc(-c2ccccc2-c2nnn[nH]2)cc1,inactive
14,O=C1NC(=O)C(c2ccccc2)(c2ccccc2)N1,inactive
15,Nc1nc(=S)c2[nH]cnc2[nH]1,inactive
16,COC(=O)[C@H]1[C@H]2C[C@@H]3c4[nH]c5cc(OC)ccc5c4CCN3C[C@H]2C[C@@H](OC(=O)c2cc(OC)c(OC)c(OC)c2)[C@@H]1OC,inactive
17,CCCC[C@H]1CN(CC2CCOCC2)C(=O)OC12CCN(C1(C)CCN(C(=O)c3c(C)ncnc3C)CC1)CC2,inactive
18,O=C(O)c1cccnc1,inactive
19,O=C(Oc1ccccc1)c1cccc(C(=O)Oc2ccccc2)c1,inactive
20,O=C1c2c(O)cccc2Cc2cccc(O)c21,inactive
21,COc1ccc(C(=O)Nc2nc3ccccc3c(NCc3ccccc3)c2C#N)cc1,inactive
22,COC(=O)CCC(=O)OC,inactive
23,O=Cc1ccccc1C=O,inactive
24,c1ccc2occc2c1,inactive
25,CC(C)NCC(O)c1ccc(O)c(O)c1 (centres undefined),inactive
26,CC1=C(C)S(=O)(=O)CCS1(=O)=O,inactive
27,CCCCC(CC)COC(=O)CCCCCCCC(=O)OCC(CC)CCCC (centres undefined),inactive
28,O=C1OC(c2ccc(O)cc2)(c2ccc(O)cc2)c2ccccc21,inactive

# Read-out: Human Leukocyte Antigen - DR isotype (HLADR), HLA-DRA (gene 3122)
# Assay: BSK_BE3C_HLADR: BioMAP Diversity Plus: BE3C Assay for Human Leukocyte Antigen - DR isotype (HLADR) Biomarker Activity (AID 2283032)
# Conditions: primary human bronchial epithelial cells; actives raise or lower the signal
# Method in brief: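 BioMAP BE3C format: human bronchial epithelium, 24 h compound treatment, ELISA detection of HLA-DR, with bidirectional analysis relative to DMSO.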
row,SMILES,outcome
1,O=C1O[C@H]([C@H](O)CO)C(O)=C1O,inactive
2,O=C(O)CC(O)(CC(=O)O)C(=O)O,inactive
3,CC(=O)O,inactive
4,NC(=Nc1ccccc1)Nc1ccccc1,inactive
5,CC(=O)S[C@H](C(=O)N[C@H]1Cc2ccccc2[C@H]2CCC[C@@H](C(=O)O)N2C1=O)C(C)C,inactive
6,Nc1nc(=S)c2[nH]cnc2[nH]1,inactive
7,COC(=O)[C@H]1[C@H]2C[C@@H]3c4[nH]c5cc(OC)ccc5c4CCN3C[C@H]2C[C@@H](OC(=O)c2cc(OC)c(OC)c(OC)c2)[C@@H]1OC,inactive
8,O=C(O)c1cccnc1,inactive
9,O=C(Oc1ccccc1)c1cccc(C(=O)Oc2ccccc2)c1,inactive
10,O=[Si]=O,inactive
11,c1ccc2occc2c1,inactive
12,C/C=C/C=C/C(=O)O,inactive
